# PubChem BioAssay (NCI)
# Compounds without any hit were thinned out: in the full panel of roughly 83,000, 20% have a hit.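 Single-dose data. Exposure time 48 hours. Values below 10 considered active.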 Activity calls are given as the source filed them.
# Columns and labels:
# Experiment in all cases: NCI-60 one-dose screen, 48 h (100 = growth as untreated, 0 = no growth, -100 = all killed)
# Conditions in all cases: 10 µM unless noted
# NCI-H23 lung = tested on: NCI-H23 lung
# NCI-H226 lung = tested on: NCI-H226 lung
# NCI-H322M lung = tested on: NCI-H322M lung
# HOP-62 NSCLC = tested on: HOP-62 NSCLC
# NCI-H460 lung = tested on: NCI-H460 lung
# HOP-92 NSCLC = tested on: HOP-92 NSCLC
# NCI-H522 lung = tested on: NCI-H522 lung
# A549/ATCC NSCLC = tested on: A549/ATCC NSCLC
# 786-0 renal = tested on: 786-0 renal
# COLO 205 colon = tested on: COLO 205 colon
SMILES,growth (NCI-H23 lung),growth (NCI-H226 lung),growth (NCI-H322M lung),growth (HOP-62 NSCLC),growth (NCI-H460 lung),growth (HOP-92 NSCLC),growth (NCI-H522 lung),growth (A549/ATCC NSCLC),growth (786-0 renal),growth (COLO 205 colon)
COc1ccc(OC)c(-c2c(C#N)c(-c3ccc(Cl)cc3)nc3c2c(-c2ccccc2)nn3-c2ccccc2)c1,102% (inactive),98.3% (inactive),95.7% (inactive),99.3% (inactive),103% (inactive),101% (inactive),86% (inactive),98.4% (inactive),98.1% (inactive),104% (inactive)
O=C(COc1ccc(/C=C2\Oc3ccccc3C2=O)cc1)Nc1nc2c(s1)CCCC2,45.1% (inactive),84.3% (inactive),115% (inactive),44.2% (inactive),99.5% (inactive),-90.1% (active),-74.9% (active),73.2% (inactive),20% (inactive),102% (inactive)
Cc1nn(-c2ccccc2)c(Cl)c1/C=C(/NC(=O)c1ccccc1)c1nc2ccccc2[nH]1,106% (inactive),108% (inactive),90.3% (inactive),99% (inactive),109% (inactive),82.6% (inactive),86.6% (inactive),90% (inactive),90.2% (inactive),83.6% (inactive)
COc1ccc(C2CC(c3cccc(OC)c3)=NN2C(=O)c2cc(OC)c(OC)c(OC)c2)cc1 (stereo not given),30.6% (inactive),79.9% (inactive),45.1% (inactive),39.9% (inactive),11.4% (inactive),35.9% (inactive),2.3% (active),32.5% (inactive),21.6% (inactive),-1.64% (active)
O=C(/C=C/c1c(Cl)nc2sccn12)c1ccc(F)c(F)c1,67% (inactive),73.2% (inactive),93.1% (inactive),79.8% (inactive),79.5% (inactive),50.6% (inactive),66.5% (inactive),80.3% (inactive),84.7% (inactive),93% (inactive)
O=C(NC(CSSCC(NC(=O)c1ccccc1)C(=O)O)C(=O)O)c1ccccc1 (stereo not given),101% (inactive),98.7% (inactive),103% (inactive),95.6% (inactive),107% (inactive),88.3% (inactive),92.4% (inactive),104% (inactive),105% (inactive),114% (inactive)
NC(=S)Nc1cccc(O)c1,90.6% (inactive),96.9% (inactive),88.9% (inactive),89.8% (inactive),104% (inactive),98.9% (inactive),93.1% (inactive),99.8% (inactive),100% (inactive),129% (inactive)
C[C@]12CC[C@@H]3c4cc(OC(F)F)c(O)cc4CC[C@H]3[C@@H]1CC[C@@H]2OS(N)(=O)=O,3.46% (active),57.4% (inactive),45.4% (inactive),43.3% (inactive),13.9% (inactive),74.6% (inactive),26% (inactive),31.3% (inactive),56.4% (inactive),10.7% (inactive)
Cn1c(=O)c2[nH]c(NN)nc2n(C)c1=O,107% (inactive),106% (inactive),118% (inactive),120% (inactive),101% (inactive),95.7% (inactive),99.9% (inactive),106% (inactive),98.7% (inactive),109% (inactive)
Cc1ccc(C(=O)COc2cccc(/C=C3\Oc4ccccc4C3=O)c2)cc1,90.5% (inactive),80.9% (inactive),101% (inactive),97.1% (inactive),119% (inactive),89.8% (inactive),78.2% (inactive),96.9% (inactive),97.6% (inactive),115% (inactive)
COc1ccc2c(c1)O/C(=C\c1cccc(OCC(=O)Nc3nc4ccccc4s3)c1)C2=O,-1.91% (active),83.7% (inactive),106% (inactive),115% (inactive),110% (inactive),-24.5% (active),-60.1% (active),95.8% (inactive),92.2% (inactive),104% (inactive)
Cc1c(C(=O)NC(Cc2ccccc2)C(O)C(=O)NCc2ccc(F)cc2)[nH]c2ccccc2c1=O (stereo not given),99.8% (inactive),105% (inactive),101% (inactive),99.2% (inactive),104% (inactive),108% (inactive),93.5% (inactive),101% (inactive),104% (inactive),111% (inactive)
O=Cc1ccc(O)c2ncccc12,29.2% (inactive),116% (inactive),97.1% (inactive),44.6% (inactive),30.1% (inactive),43.5% (inactive),51.8% (inactive),100% (inactive),89.3% (inactive),17.8% (inactive)
O=C1/C(=C/c2ccccc2)CCc2nc3ccccc3c(/C=C/c3ccc(Cl)cc3)c21,85.5% (inactive),92.3% (inactive),94.6% (inactive),110% (inactive),93.4% (inactive),79.8% (inactive),71.1% (inactive),93.5% (inactive),99.8% (inactive),104% (inactive)
